The whole screen tested about 1,400 compounds, of which about 140 (10%) were called active.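 Rule for the calls: active = Half-maximal inhibitory dose from the fit at or below ten times the top valid tested dose; inconclusive = Invalid fit, or flat curve showing 30 to 70% inhibition; inactive = the rest.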 The list is a sample of the results. Entries with a potency or affinity are not part of this list.
Biological target: Lysine-specific demethylase 4C (Homo sapiens) (UniProt Q9H3R0)
Experiment: inhibition of JMJD2C H3K9me3 demethylation – biochemical, DELFIA europium, cherry-picked samples, dose response (AID 488835);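 note: signal is the H3K9me2 demethylation product detected by a dimethyl-specific antibody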
Conditions: GST-JMJD2C(1-420); series mostly up to 6 µM

Chain of Lysine-specific demethylase 4C (Homo sapiens) (Q9H3R0 1-420 limits assumed): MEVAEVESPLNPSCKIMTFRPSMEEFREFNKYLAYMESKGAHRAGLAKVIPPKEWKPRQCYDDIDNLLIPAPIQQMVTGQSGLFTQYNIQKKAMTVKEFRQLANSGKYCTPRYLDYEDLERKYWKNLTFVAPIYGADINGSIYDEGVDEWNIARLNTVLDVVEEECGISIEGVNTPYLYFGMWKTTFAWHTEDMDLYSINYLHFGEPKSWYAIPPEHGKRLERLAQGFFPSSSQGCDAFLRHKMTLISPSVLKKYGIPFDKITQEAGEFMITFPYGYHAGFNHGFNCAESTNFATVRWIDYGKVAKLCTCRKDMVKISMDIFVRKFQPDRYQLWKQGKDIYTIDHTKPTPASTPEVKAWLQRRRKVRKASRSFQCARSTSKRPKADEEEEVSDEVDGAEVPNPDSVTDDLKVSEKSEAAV

outcome, inactive:
CCSc1nnc(-c2cccc(S(=O)(=O)N(CC)CC)c2)n1Cc1ccccc1
Cc1ccc(-c2csc3nc(C)n(-n4c(C)ccc4C)c(=O)c23)o1
CN(C)CCOc1ccc(-c2c(-c3ccccc3)sc3ccccc23)cc1
COc1ccc(-c2n[nH]c(=S)n2C2CCCCC2)cc1
NC(=O)C1CCN(c2nc(-c3ccc4c(c3)OCCO4)cs2)CC1
Cc1nc(-c2ccc(C(=O)N3CCCC3)cc2)cs1
COc1ccc(OC)c(Nc2nc(-c3cccs3)cs2)c1
Fc1ccc(-c2csc(Nc3ccccn3)n2)cc1
OCC1=C[C@@H](O)[C@@H]2C=CO[C@@H](O[C@@H]3O[C@H](CO)[C@@H](O)[C@H](O)[C@H]3O)[C@H]12
COc1ccc2[nH]c(=O)c(CN(CCCN(C)C)C(=O)Nc3ccc(F)cc3)cc2c1
N#Cc1ccc(OCC(=O)Nc2ccccc2NS(=O)(=O)c2cccs2)cc1
CC(=O)C[C@@H](O)CC(=O)[C@H]1OC(=O)[C@H](C)C/C=C\Cc2ccccc21
Cc1cccc(C)c1NC1=NC(=S)N(c2ccc(C(=O)O)cc2)C12CCCCC2
O=C(COc1ccc(Cl)cc1)NCCCn1ccnc1
O=C(OCCCOC(=O)c1ccc(Br)o1)c1ccc(Br)o1
CN(C)S(=O)(=O)c1ccc(N2CCCC2)c(C(=O)Nc2nc3ccc(F)cc3s2)c1
COc1ccc2cc(Br)ccc2c1CC(=O)NCCCN1CCOCC1
CSCCC(NS(=O)(=O)c1ccc2ccccc2c1)C(=O)O (centres undefined)
Cn1c(=O)[nH]c(=O)c2[nH]c(NCCCN3CCOCC3)nc21
CCOC(=O)N1CCN(c2ccc(F)cc2[N+](=O)[O-])CC1
NC(=O)CC(NC(=S)NCc1ccccc1)C(=O)O (centres undefined)
O=C(c1ccc2c(c1)OCO2)N1CCCN(C(=O)c2ccc3c(c2)OCO3)CC1
COc1ccc(CC(=O)Nc2ccc(/C(C)=N/NC(=O)c3cccc([N+](=O)[O-])c3)cc2)cc1
O=C(NCC(=O)N1CCCCC1)c1sc2ccccc2c1Cl
c1cc2c(cc1C1CCCCC1)c1c3n2CCCNC3CCC1 (centres undefined)
COC(=O)c1cc(S(=O)(=O)NCCCN2CCCC2=O)cn1C
O=[N+]([O-])c1ccc(N2CCN(S(=O)(=O)c3ccc(Cl)cc3)CC2)cc1NCc1cccnc1
C=CCNC(=O)c1ccc(S(=O)(=O)CC)c(Cl)c1Cl
COC(=O)C1CCN(C(=O)COC(=O)COc2ccc(C#N)cc2)CC1
COc1cccc(NC(=S)/C(=C(\[O-])c2ccc(C)c([N+](=O)[O-])c2)[n+]2ccccc2)c1
Cn1nnnc1SCC(=O)NCC(=O)c1ccccc1
O=C(CSc1nnc(CNC(=O)c2cccs2)o1)c1ccccc1
NCc1nc(-c2ccc(Cl)cc2)no1
CCS(=O)(=O)Nc1ccc(C2=NN(C(=O)c3ccco3)C(c3ccc(C)cc3)C2)cc1 (centres undefined)
CC(CN1CCCC1)OC(=O)COc1ccccc1 (centres undefined)
COc1ccc(C(=O)NC2CC3CCCC(C2)N3Cc2ccccc2)cc1 (centres undefined)
O=C(NC1CCN(S(=O)(=O)c2ccc(F)cc2)CC1)c1ccc(F)cc1
CCN(CC)S(=O)(=O)c1ccc(N2CCOCC2)c(NC(=O)c2ccc3c(c2)OCCO3)c1
Oc1ccccc1N1CCN(C(=S)NCc2ccccc2)CC1
O=C(O)CCNc1ccc2c(c1)OCCO2
COc1ccc(S(=O)(=O)Nc2cccc3c2O[C@H](CN(C)Cc2ccc(C(=O)O)cc2)[C@@H](C)CN([C@H](C)CO)C3=O)cc1
CC(C)(C)C1CCc2[nH]c3ccccc3c(=O)c2C1 (centres undefined)
Cc1cc(=O)[nH]c(SCC(=O)Nc2ncc(S(=O)(=O)c3ccc([N+](=O)[O-])cc3)s2)n1
CCn1c(=O)c(C(=O)NCCc2ccc(Cl)cc2)c(O)c2ccccc21
CC1CCCCC12NC(=O)N(CC(=O)NCCc1ccccn1)C2=O (centres undefined)
COc1ccc(NC(=O)Nc2c[nH]c(=O)[nH]c2=O)cc1OC
COc1ccc(C(=O)OCCc2sc[n+](CC(=O)c3ccccc3)c2C)cc1
CCOC(=O)N1CCC(c2nc3ccccc3[nH]2)CC1
O=C(c1cccc(C(F)(F)F)c1)N1CCCC1
O=C(O)c1ccc(/C=N/Nc2cccc(C(F)(F)F)c2)cc1
Cn1c2ccccc2c(=O)c2ccc(NCCc3cccs3)cc21
COc1cccc(C(C[N+](=O)[O-])c2c(C)[nH]n(-c3ccccc3)c2=O)c1 (centres undefined)
CCCc1nn(C)c(C(=O)Nc2ccc(C)c(C)c2)c1Cl
O=C(Nc1nc2ccccc2n1CCN1CCCC1)C1CCCCC1
Cc1ccc(/C=N\NC(=O)c2cc([N+](=O)[O-])cc([N+](=O)[O-])c2)o1
O=C(N/N=C/c1cc([N+](=O)[O-])cc([N+](=O)[O-])c1O)/C(=C\c1cccs1)NC(=O)c1ccccc1
CC(C)c1ccc(NC2CCCN(C(=O)CCN3CCCCC3=O)C2)cc1 (centres undefined)
c1ccc(-c2csc(-n3cccn3)n2)cc1
CCOC(=O)c1sc(=S)n(-c2ccc(Cl)cc2)c1SC
O=C(Oc1ccc(N2C(=O)CCC2=O)cc1)c1ccccc1
O=C(Nc1nnc(-c2cc(Cl)ccc2Cl)o1)c1ccco1
COc1ccc(OC)c(C2=NOC(C(=O)NCCN3CCOCC3)C2)c1 (centres undefined)
CCOC(=O)[C@H]1[C@H]2COc3ccc(OC)cc3[C@@H]2N2C(=O)c3cc(C)ccc3NC(=O)[C@@]12C
Cc1cc2ccccn2c1C(=O)c1ccncc1
O=C1CC(CSc2ccc(Cl)cc2)=NN1
CCN(Cc1cc2cc(OC)ccc2[nH]c1=O)C(=O)c1ccncc1
Cc1ccccc1NC(=S)c1nc2ccccc2[nH]1
Cc1cccc(NC(=O)/C(=C\c2ccc([N+](=O)[O-])o2)NC(=O)c2ccc(Cl)cc2)c1
Cc1cccc(N2C(=O)C3C4C=CC(C4)C3C2=O)c1 (centres undefined)
Cc1cccc(C2=N/C(=C\c3cccnc3)C(=O)O2)c1
O=[N+]([O-])c1ccc(/C=[N+](\[O-])[C@@H]2CCCC[C@@H]2/[N+]([O-])=C/c2ccc([N+](=O)[O-])o2)o1
COc1cccc(C2c3[nH]c4ccccc4c3CCN2CCCn2cccn2)c1 (centres undefined)
N#CCCCCN1c2cccc3cccc(c23)S1(=O)=O
O=C(Cn1cnc2c(OCc3ccccc3)ncnc21)NCCN1CCOCC1
CN1CCN(c2ccc([N+](=O)[O-])cc2C(=O)N2CCOCC2)CC1
Cc1c(C(=O)N2CCC3(CC2)CC(=O)c2ccccc2O3)cccc1[N+](=O)[O-]
COc1ccc(OC)c(N(CC(=O)NCc2ccncc2)S(C)(=O)=O)c1
COc1ccc(-c2cc(C(F)(F)F)n3nc(C(=O)NCCCN4CCOCC4)cc3n2)cc1
Cc1[nH]c2ccccc2c1-c1ccc(Cl)nn1
COC(=O)c1ccc(CSc2nnc(N)s2)o1
COC(=O)c1sc(S(=O)(=O)NCc2ccccc2)c(C(=O)OC)c1C
COc1ccc(NC(=O)N(C)C[C@H]2Oc3c(NC(=O)Nc4ccccc4)cccc3C(=O)N([C@H](C)CO)C[C@@H]2C)cc1
COC(=O)C(Cc1ccccc1)NC(=O)COc1ccc(C(C)(C)C)cc1 (centres undefined)
COc1cc2cnncc2cc1OC
C/C(CC(=O)Nc1cccc(Cl)c1Cl)=N\NC(=O)c1ccccc1N
CC(C)(O)[C@H](O)Cc1cc2ccc(=O)oc2cc1O[C@@H]1O[C@H](CO)[C@@H](O)[C@H](O)[C@H]1O
CC1(C)CC[C@]2(CO)CC[C@]3(C)C(=CCC4[C@@]5(C)CC[C@H](O)[C@@](C)(CO)C5CC[C@]43C)[C@@H]2C1 (some centres undefined)
CCN(C[C@H]1N[C@@](C)(C(=O)OC)[C@H]2C(=O)N(C)C(=O)[C@@H]12)C(=O)Nc1ccc(OC)cc1
COc1ccc(/C=N/NC(=O)c2cc(C)on2)c2ccccc12
O=C(NCC1CCCO1)c1ccc2c(=O)n(Cc3cccc(Br)c3)c(=S)[nH]c2c1 (centres undefined)
CCn1c(SCC(=O)Nc2nc(C)cs2)nnc1-c1ccncc1
Cc1csc(NC(=O)CSc2nnc(-c3ccncc3)n2C)n1
CCCn1c2ccccc2c2nnc(SCC(=O)Nc3c(C)n(C)n(-c4ccccc4)c3=O)nc21
C[C@H](CO)N1C[C@H](C)[C@@H](CN(C)S(=O)(=O)c2ccccc2)Oc2ccc(NS(=O)(=O)c3ccc(F)cc3)cc2C1=O
O=C(COC(=O)Cc1ccccc1F)Nc1ccc(SC(F)F)cc1
CC(=O)N=c1sccn1CC(=O)c1ccc([N+](=O)[O-])cc1
COc1ccc(CNC(=O)CSc2nnnn2Cc2ccccc2)cc1
COc1ccccc1-c1nc(C#N)c(NCc2ccc(F)cc2)o1
CCNc1oc(-c2cccc3ccccc23)nc1C#N
O=c1c2ccccc2c(C=NCCCN2CCOCC2)c(O)n1Cc1ccccc1
CC(C)NC(=O)N(C)C[C@H]1Oc2ccc(NC(=O)C3CC3)cc2C(=O)N([C@H](C)CO)C[C@@H]1C
COC(=O)c1sc(NC(=O)c2cc3c(s2)CCCC3)nc1C
CCc1ccc(C(=O)CSc2nc3ccccc3c(=O)[nH]2)cc1
Cn1c(=O)[nH]c(=O)c2c1nc(SCC(=O)O)n2CCc1ccccc1

Reference: PubChem BioAssay AID488835 (Broad Institute, 2010)
